Targets with a hit are over-represented here; the source holds about 7,900 in all. About 0.6% of all pairs of compound and target were hits.
The targets below were run with CCCc1cc(C)[nH]c(=O)c1CNC(=O)c1cc(-c2ccnc(N3CCN(C)CC3)c2)cc2c1cnn2C(C)C (assay: log2 fold change, soluble protein after heating vs DMSO (PISA); higher = thermal stabilisation; K562 cells, 10 uM, 30 min; active = over 0.2 and 3.5 SD of the protein, either way, in both replicates (recomputed)).
Procedure, shortened: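 Soluble protein was quantified by TMTpro 16plex LC-MS/MS after channel sums were equalised. It was obtained as the supernatant after 21,000xg for 90 min from pooled aliquots of K562 cells (2×10^6 cells/mL, 10 μM compound, 30 min) heated for 3 min across 48°C-58°C and extracted in PBS with 0.5% NP-40 at 4°C. Thermal stability values are relative to control samples and come from duplicates. They are given as log2 fold changes.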

Chain of UniProt P69905 (P69905 whole entry, looked up): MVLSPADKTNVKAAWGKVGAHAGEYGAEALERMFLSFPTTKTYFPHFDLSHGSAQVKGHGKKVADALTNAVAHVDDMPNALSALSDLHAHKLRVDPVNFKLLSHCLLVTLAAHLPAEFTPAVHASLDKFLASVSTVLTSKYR
Chain of UniProt Q9ULT8 (Q9ULT8 whole entry, looked up): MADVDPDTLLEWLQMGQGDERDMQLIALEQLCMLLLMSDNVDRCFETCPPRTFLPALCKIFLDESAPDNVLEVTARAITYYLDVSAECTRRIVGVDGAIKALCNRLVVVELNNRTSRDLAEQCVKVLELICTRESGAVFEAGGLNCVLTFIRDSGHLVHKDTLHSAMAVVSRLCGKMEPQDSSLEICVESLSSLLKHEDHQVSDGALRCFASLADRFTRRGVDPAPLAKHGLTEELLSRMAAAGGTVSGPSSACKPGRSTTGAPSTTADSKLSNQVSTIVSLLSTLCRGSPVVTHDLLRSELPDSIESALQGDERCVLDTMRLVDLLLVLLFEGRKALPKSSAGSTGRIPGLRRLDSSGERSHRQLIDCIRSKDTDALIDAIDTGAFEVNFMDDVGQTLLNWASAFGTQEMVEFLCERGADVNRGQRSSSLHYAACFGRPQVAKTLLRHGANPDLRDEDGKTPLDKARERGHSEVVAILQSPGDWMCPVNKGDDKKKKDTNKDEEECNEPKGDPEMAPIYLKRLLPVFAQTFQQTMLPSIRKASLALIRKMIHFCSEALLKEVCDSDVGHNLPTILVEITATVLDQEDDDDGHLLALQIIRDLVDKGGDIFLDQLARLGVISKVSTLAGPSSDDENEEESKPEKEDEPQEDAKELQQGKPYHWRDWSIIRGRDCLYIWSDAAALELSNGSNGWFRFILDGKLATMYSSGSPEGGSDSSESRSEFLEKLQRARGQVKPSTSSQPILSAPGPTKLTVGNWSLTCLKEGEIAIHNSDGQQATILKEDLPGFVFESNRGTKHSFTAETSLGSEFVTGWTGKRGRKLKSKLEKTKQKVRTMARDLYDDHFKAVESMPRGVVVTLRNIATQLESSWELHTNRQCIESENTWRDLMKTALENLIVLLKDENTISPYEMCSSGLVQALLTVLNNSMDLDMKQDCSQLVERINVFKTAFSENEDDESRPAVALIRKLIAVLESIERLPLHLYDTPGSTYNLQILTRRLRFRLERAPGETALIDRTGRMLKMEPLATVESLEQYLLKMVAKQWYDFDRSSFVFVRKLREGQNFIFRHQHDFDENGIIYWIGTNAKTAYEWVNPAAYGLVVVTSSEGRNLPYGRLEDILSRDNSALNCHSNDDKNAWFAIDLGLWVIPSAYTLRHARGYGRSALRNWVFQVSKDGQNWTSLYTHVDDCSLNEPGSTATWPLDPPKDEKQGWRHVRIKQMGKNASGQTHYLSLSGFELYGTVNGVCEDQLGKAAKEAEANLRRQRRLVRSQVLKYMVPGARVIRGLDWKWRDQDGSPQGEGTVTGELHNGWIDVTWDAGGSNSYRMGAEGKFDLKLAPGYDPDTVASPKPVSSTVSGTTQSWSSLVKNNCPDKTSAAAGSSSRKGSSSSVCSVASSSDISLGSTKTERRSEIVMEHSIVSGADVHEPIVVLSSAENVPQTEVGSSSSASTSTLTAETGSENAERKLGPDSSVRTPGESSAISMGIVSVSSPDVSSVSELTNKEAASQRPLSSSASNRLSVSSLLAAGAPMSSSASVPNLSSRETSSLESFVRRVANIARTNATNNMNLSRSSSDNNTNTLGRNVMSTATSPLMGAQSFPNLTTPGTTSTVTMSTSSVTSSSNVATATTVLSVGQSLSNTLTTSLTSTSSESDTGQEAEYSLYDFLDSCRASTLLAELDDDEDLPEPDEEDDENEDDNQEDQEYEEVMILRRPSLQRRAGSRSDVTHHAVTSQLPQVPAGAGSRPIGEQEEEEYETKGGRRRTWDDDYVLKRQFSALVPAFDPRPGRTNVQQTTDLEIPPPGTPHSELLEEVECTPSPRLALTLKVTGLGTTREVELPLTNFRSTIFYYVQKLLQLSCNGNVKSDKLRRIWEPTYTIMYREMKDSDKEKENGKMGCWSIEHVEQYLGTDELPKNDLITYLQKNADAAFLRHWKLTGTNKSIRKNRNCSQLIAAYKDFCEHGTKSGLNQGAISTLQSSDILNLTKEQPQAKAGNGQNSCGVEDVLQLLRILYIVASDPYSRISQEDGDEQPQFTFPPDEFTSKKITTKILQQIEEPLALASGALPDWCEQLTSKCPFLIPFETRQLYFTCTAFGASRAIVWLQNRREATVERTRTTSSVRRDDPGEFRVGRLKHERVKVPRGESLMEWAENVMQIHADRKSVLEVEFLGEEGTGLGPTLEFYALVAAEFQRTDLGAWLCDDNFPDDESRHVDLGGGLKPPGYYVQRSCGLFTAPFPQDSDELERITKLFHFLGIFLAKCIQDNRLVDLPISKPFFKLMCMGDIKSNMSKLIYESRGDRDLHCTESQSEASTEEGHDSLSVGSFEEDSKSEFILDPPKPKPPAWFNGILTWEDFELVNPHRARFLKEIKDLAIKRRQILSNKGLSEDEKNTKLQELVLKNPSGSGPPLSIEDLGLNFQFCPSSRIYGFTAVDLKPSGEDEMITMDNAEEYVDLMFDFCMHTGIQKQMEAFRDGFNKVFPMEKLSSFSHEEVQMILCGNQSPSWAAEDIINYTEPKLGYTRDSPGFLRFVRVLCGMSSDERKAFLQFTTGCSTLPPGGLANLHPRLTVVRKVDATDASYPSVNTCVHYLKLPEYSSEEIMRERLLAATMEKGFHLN
Chain of UniProt Q8WXD5 (Q8WXD5 whole entry, looked up): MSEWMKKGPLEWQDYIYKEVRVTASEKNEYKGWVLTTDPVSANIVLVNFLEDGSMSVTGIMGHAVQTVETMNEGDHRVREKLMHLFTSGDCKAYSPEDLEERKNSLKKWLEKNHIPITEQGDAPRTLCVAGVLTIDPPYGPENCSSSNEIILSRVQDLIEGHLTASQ
Chain of UniProt P55084 (P55084 whole entry, looked up): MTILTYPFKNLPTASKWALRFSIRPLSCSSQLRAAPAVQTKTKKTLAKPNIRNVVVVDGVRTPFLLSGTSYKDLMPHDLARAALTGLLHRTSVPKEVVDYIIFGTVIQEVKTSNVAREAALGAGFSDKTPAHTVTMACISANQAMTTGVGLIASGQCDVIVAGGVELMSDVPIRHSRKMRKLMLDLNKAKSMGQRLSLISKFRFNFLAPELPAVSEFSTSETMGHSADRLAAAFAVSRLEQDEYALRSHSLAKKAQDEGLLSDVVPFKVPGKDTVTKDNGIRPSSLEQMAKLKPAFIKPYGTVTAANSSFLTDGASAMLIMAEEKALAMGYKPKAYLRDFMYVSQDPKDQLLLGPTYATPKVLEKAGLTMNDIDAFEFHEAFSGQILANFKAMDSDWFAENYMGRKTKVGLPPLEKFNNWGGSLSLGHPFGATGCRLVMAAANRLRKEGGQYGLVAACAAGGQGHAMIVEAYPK
Chain of UniProt O15228 (O15228 whole entry, looked up): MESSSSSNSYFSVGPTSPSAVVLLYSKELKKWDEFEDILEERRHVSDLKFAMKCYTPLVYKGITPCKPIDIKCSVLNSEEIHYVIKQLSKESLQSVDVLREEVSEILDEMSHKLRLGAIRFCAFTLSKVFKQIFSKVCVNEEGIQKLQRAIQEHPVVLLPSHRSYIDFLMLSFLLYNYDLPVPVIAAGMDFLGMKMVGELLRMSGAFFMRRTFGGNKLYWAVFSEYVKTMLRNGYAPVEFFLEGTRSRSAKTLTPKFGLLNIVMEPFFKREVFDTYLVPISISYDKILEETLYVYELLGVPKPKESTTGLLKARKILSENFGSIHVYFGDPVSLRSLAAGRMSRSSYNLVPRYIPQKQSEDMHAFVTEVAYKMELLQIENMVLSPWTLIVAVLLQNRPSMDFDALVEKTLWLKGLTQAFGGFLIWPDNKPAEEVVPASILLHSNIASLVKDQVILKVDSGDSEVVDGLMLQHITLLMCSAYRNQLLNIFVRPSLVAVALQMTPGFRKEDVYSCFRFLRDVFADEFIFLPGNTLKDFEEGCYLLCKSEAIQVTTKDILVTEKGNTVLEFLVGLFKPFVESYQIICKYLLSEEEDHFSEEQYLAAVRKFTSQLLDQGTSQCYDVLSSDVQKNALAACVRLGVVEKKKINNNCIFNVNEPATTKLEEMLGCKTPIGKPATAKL
Chain of UniProt Q96I24 (Q96I24 whole entry, looked up): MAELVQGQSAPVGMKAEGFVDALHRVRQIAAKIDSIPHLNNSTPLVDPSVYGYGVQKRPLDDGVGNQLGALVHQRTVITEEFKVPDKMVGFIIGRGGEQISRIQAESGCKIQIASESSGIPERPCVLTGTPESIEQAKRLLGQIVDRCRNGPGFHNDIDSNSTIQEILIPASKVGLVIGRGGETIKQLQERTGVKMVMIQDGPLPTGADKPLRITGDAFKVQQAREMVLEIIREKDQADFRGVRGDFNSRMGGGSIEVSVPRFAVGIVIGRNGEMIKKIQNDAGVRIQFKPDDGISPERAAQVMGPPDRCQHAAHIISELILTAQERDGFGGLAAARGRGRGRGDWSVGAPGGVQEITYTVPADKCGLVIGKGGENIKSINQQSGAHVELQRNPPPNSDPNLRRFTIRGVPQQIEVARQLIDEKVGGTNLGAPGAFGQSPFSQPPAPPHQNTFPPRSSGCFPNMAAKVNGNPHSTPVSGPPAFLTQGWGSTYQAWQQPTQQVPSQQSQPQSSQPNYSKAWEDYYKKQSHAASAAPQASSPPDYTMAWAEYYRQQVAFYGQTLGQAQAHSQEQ
Chain of UniProt P52657 (P52657 whole entry, looked up): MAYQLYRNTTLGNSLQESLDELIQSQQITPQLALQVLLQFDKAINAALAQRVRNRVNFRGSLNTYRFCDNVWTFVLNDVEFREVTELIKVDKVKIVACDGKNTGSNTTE
Chain of UniProt Q00688 (Q00688 whole entry, looked up): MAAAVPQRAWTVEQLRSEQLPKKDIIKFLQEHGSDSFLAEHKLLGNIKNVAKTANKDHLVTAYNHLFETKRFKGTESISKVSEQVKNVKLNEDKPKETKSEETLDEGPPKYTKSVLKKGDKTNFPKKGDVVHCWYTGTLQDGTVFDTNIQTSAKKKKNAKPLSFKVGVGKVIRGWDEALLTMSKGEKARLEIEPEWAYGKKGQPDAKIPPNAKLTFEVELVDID

log2 fold change, inactive:
HADHB (UniProt P55084) 0.113
GDPD1 (UniProt Q8N9F7) 0.099
HBZ (UniProt P02008) -0.008
FNTA (UniProt P49354) 0.007
FUBP3 (UniProt Q96I24) -0.059
FAM91A1 (UniProt Q658Y4) 0.07
GTF3C4 (UniProt Q9UKN8) 0.033
HSPA8 (UniProt E9PK54) -0.098
GNPAT (UniProt O15228) 0.03
GTF2A2 (UniProt P52657) -0.053
HBA1 (UniProt P69905) -0.038
GDI1 (UniProt P31150) -0.027
HMOX2 (UniProt P30519) 0.097
HMGN2 (UniProt P05204) -0.078
GYG1 (UniProt P46976) 0.101
FKBP3 (UniProt Q00688) -0.013
HEATR5B (UniProt Q9P2D3) -0.024
FKBP4 (UniProt Q02790) -0.009
H2AFX (UniProt P16104) 0.1
GUSB (UniProt P08236) -0.038
HDAC6 (UniProt Q9UBN7) -0.015
FBXO42 (UniProt Q6P3S6) -0.025
HP1BP3 (UniProt Q5SSJ5) -0.001
GEMIN5 (UniProt Q8TEQ6) 0.018
HSD17B12 (UniProt Q53GQ0) -0.141
HNRNPF (UniProt P52597) 0.027
GALNT2 (UniProt Q10471) 0.03
IFT80 isoform 3 (UniProt Q9P2H3) -0.013
GEMIN6 (UniProt Q8WXD5) 0.008
FDPS (UniProt P14324) -0.005
GNAS (UniProt Q5JWF2) 0.067
GOPC (UniProt Q9HD26) 0.244
FDXR isoform 7 (UniProt P22570) 0.059
HECTD1 (UniProt Q9ULT8) 0.054
GLUL (UniProt P15104) -0.016

Reference: the supplement of paper PMC10849652
